Structures can show the parent of a compound that is named as a salt. ± gives the standard deviation of the averaged measurements.
What was measured:
IMR-90 = experiment: relative cell viability (ATPlite) vs untreated control (fraction); higher = less toxic; conditions: 1 µM; 72 h
K562 [1] = experiment: as above; conditions: 1 µM; 72 h
K562 [2] = experiment: relative cell viability (ATPlite) vs untreated control, with imatinib (fraction); higher = less toxic; conditions: 1 µM; 72 h; imatinib 0.125 µM

SMILES | relative cell viability (IMR-90) | relative cell viability (K562 [1]) | relative cell viability (K562 [2])
CCC(=O)Nc1ccc2ncnc(Nc3cccc(Br)c3)c2c1 | 0.982 ± 0.058 | 0.903 ± 0.031 | 0.743 ± 0.05
O=c1[nH][nH]c2nnc(-c3c(-c4ccccc4)nn4ccccc34)cc12 [ERK Inhibitor II, Negative control] | 0.966 ± 0.077 | 0.833 ± 0.086 | 0.758 ± 0.019
O=C(c1cc2cc(O)ccc2[nH]1)c1cc2cc(O)ccc2[nH]1 [Flt-3 Inhibitor II] | 1.04 ± 0.085 | 0.461 ± 0.026 | 0.418 ± 0.035
CC(=O)O/N=C1/C(c2c(O)[nH]c3cc(Br)ccc23)=Nc2ccccc21 [GSK-3 Inhibitor X] | 0.903 ± 0.052 | 0.885 ± 0.08 | 0.76 ± 0.036
Nc1ncnc2c1c(I)cn2[C@@H]1O[C@H](CO)[C@@H](O)[C@H]1O [5-Iodotubercidin] | 0.745 ± 0.14 | 0.715 ± 0.12 | 0.702 ± 0.065
COc1ccc(CNC(=O)Nc2ncc([N+](=O)[O-])s2)cc1 [GSK-3b Inhibitor VIII] | 0.978 ± 0.09 | 0.82 ± 0.048 | 0.713 ± 0.049
CC[C@H](CO)Nc1nc(NCc2ccccc2O)c2ncn(C(C)C)c2n1 [Olomoucine II] | 1.07 ± 0.073 | 0.758 ± 0.02 | 0.715 ± 0.028
O=C(Nc1cccc(Nc2nccc(Nc3cccc(C(F)(F)F)c3)n2)c1)C1CC1 [Aurora Kinase Inhibitor III] | 0.892 ± 0.074 | 0.892 ± 0.044 | 0.755 ± 0.05
COc1ccc2c(c1)c1c3c(c4c5ccccc5n(C)c4c1n2CC(O)CN(C)C)C(=O)NC3=O (centres undefined) [Gö 7874, Hydrochloride] | 0.87 ± 0.034 | 0.901 ± 0.025 | 0.775 ± 0.031
CCOc1nc(NC(=O)Cc2cc(OC)ccc2OC)cc(N)c1C#N [JNK Inhibitor VIII] | 0.992 ± 0.081 | 0.983 ± 0.035 | 0.769 ± 0.053
COc1cc2ncnc(Nc3cccc(O)c3)c2cc1OC [WHI-P180, Hydrochloride] | 0.912 ± 0.092 | 0.747 ± 0.073 | 0.366 ± 0.045
Fc1ccc(-c2nc3n(c2-c2ccncc2)CCS3)cc1 | 0.999 ± 0.12 | 0.845 ± 0.071 | 0.737 ± 0.058
CO[C@H]1C[C@@H]2CC[C@@H](C)[C@@](O)(O2)C(=O)C(=O)N2CCCC[C@H]2C(=O)O[C@H]([C@H](C)C[C@@H]2CC[C@@H](O)[C@H](OC)C2)CC(=O)[C@H](C)/C=C(\C)[C@@H](O)[C@@H](OC)C(=O)[C@H](C)C[C@H](C)/C=C/C=C/C=C/1C [Rapamycin] | 0.598 ± 0.075 | 0.585 ± 0.032 | 0.481 ± 0.036
CCOC(=O)c1c(C)[nH]c(/C=C2\C(=O)Nc3ccccc32)c1C [VEGF Receptor 2 Kinase Inhibitor I] | 0.961 ± 0.063 | 0.996 ± 0.047 | 0.845 ± 0.075
Nc1ccc(-c2cccc3c(=O)cc(N4CCOCC4)oc23)cc1 | 0.822 ± 0.13 | 0.79 ± 0.094 | 0.627 ± 0.056
NC(N)=NCCNS(=O)(=O)c1cccc2cnccc12 [HA 1004, Dihydrochloride] | 1.01 ± 0.1 | 0.851 ± 0.066 | 0.756 ± 0.015
COc1cc2ncnc(N3CCN(C(=O)Nc4ccc(Oc5ccccc5)cc4)CC3)c2cc1OC [PDGF Receptor Tyrosine Kinase Inhibitor III] | 1.01 ± 0.086 | 0.736 ± 0.03 | 0.649 ± 0.029
Cc1ccc(S(=O)(=O)/C=C/C#N)cc1 | 1.01 ± 0.032 | 0.721 ± 0.15 | 0.697 ± 0.14
O=c1cc(N2CCOCC2)oc2c1ccc1ccccc12 [DNA-PK Inhibitor II] | 1 ± 0.061 | 0.815 ± 0.041 | 0.754 ± 0.023
Cc1cc2ncc(-c3ccccc3)nc2cc1C | 0.969 ± 0.069 | 0.836 ± 0.094 | 0.719 ± 0.05
Cn1cc(C2=C(c3cn(CCCSC(=N)N)c4ccccc34)C(=O)NC2=O)c2ccccc21 | 0.967 ± 0.2 | 0.834 ± 0.1 | 0.733 ± 0.062
CC(C)[C@H](CO)Nc1nc(Nc2cc(N)cc(Cl)c2)c2ncn(C(C)C)c2n1 [Aminopurvalanol A] | 0.837 ± 0.084 | 0.916 ± 0.037 | 0.796 ± 0.025
CCN(CC)C(=O)c1ccc(Nc2nc(OCC3CCCCC3)c3[nH]cnc3n2)cc1 [Cdk2 Inhibitor IV, NU6140] | 1.03 ± 0.076 | 0.775 ± 0.041 | 0.672 ± 0.031
COc1ccc(OC)c2c(=S)c3ccccc3[nH]c12 | 0.981 ± 0.051 | 0.927 ± 0.054 | 0.795 ± 0.041
COc1ccc(-c2cnc3c(-c4ccsc4)cnn3c2)cc1 [VEGF Receptor 2 Kinase Inhibitor IV] | 0.993 ± 0.1 | 0.893 ± 0.072 | 0.726 ± 0.067
O=C1Nc2ccc(Cl)cc2/C1=C/c1cc(Cl)c(O)c(Cl)c1 [PKR Inhibitor, Negative Control] | 0.968 ± 0.089 | 0.848 ± 0.072 | 0.721 ± 0.058
Nc1[nH]nc2nnc(-c3c(-c4ccccc4)nn4ccccc34)cc12 | 1.03 ± 0.046 | 0.915 ± 0.036 | 0.779 ± 0.048
O=C1NC(=O)C(c2cn(CCCO)c3ncccc23)=C1c1cnccn1 [GSK-3b Inhibitor XI] | 1.02 ± 0.054 | 0.915 ± 0.075 | 0.757 ± 0.046

— the supplement of paper PMC4100887
